From PubChem
CBFb RUNX1 block – qHTS Assay for Compounds Blocking the Interaction Between CBF-beta and RUNX1 for the Treatment of Acute Myeloid Leukemia. AlphaScreen CBFb-His/RUNX1-biotin binding, biochemical. Runt-related transcription factor 1 (Homo sapiens) + Core-binding factor subunit beta …. 230,000 tested, under 10 active. Potency, µM (highest dose often 59.8 µM), inactives show top-dose activity, negative = inhibition, hits mostly inhibitors. AID 1477, 2009; further: % of control where 0% means no effect
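Read-out: AlphaScreen. Format: His-CBF-beta with biotinylated RUNX1 (30 nM each) preincubated 20 min, compound 15 min, Ni-chelate plus streptavidin beads 90 min; room temperature throughout.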
Six1-Eya2 blk – qHTS Assay for Inhibitors of the Six1/Eya2 Interaction; Homeobox protein SIX1 (Homo sapiens) + Protein phosphatase EYA2 (Homo sapiens), …; AlphaScreen GST-Six1/His-Eya2 binding, biochemical; stronger effect = lower value; activity change, % (no concentration beside the values); 360,000 compounds, 0.56% hits; AID 651725, 2012; in the data active means activity change below about -65%; inconclusive means mostly about -30% to -63%; further: on the % scale 0 is the no-effect control and ±100 the full control effect
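Homogeneous AlphaScreen proximity assay pairing GST-Six1 with His-tagged Eya2 (added as 5X mix: 250 nM and 500 nM) in 50 mM Tris pH 8.0, 300 mM NaCl, 1 mM TCEP. Glutathione donor and nickel acceptor beads; 1 h, 37 °C, dark.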
CtBP-E1A blk – qHTS Assay for Inhibitors of the CtBP/E1A Interaction; CtBP / adenovirus E1A interaction (AlphaScreen); 340,000 compounds, 0.49% hits; AlphaScreen GST-E1A/His-CtBP binding, 1536-well; stronger effect = lower value; activity change, % (no concentration beside the values); in the data active means activity change below about -65%; inconclusive means mostly about -30% to -63%; further: on the % scale 0 is the no-effect control and ±100 the full control effect
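Homogeneous bead-based format: GST-tagged E1A captured on glutathione donor beads, His-tagged CtBP on nickel acceptor beads; compounds precede bead addition by 2 h at 37 °C.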
RORg inh – qHTS for inhibitors of ROR gamma transcriptional activity. Nuclear receptor ROR-gamma (Mus musculus), P51450. Drosophila S2 Gal4-RORgamma UAS-luciferase reporter, 20 h. Potency, µM (doses to about 53.6 µM), for the others: at the top dose activity change, negative = inhibition, hits mostly inhibitors. 310,000 compounds, 5.4% hits. AID 2551, 2010; further: potency means the concentration at half of the fitted maximal effect; on the % scale 0 is the no-effect control and ±100 the full control effect; nearly all actives have a fitted effect of over 60% in size
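ROR gamma transcriptional activity was tracked as Gal4-UAS luciferase output in stably transfected Drosophila Schneider cells, with compound added 1 hr before 700 uM copper sulfate induction and a 20 hr ambient-temperature incubation.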
Gal4-VP16 FLuc – VP16 counterscreen qHTS for inhibitors of ROR gamma transcriptional activity | Drosophila S2 Gal4-VP16 UAS-luciferase, luminescence, 20 h | Potency, µM (doses to about 53.6 µM), for the others: top-dose activity, negative = inhibition, actives largely listed as inhibitors | 310,000 compounds, 3.5% hits | AID 2546, 2010;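 further: Gal4-VP16 expression switched on by copper sulfate through the metallothionein promoter; potency means the concentration at half of the fitted maximal effect; on the % scale 0 is the no-effect control and ±100 the full control effect; nearly all actives have a fitted effect of over 50% in size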
MBNL1 CUG block – qHTS Assay for Inhibitors of MBNL1-poly(CUG) RNA binding | TR-FRET MBNL1-His/biotin-(CUG)12 binding, 665/545 ratio | Muscleblind-like protein 1 (Homo sapiens), Q9NR56 | AID 2675, 2010 | Potency, µM (titrated, usually from 57.5 µM), inactives show at the highest dose activity change, negative = inhibition, most hits filed as inhibitors | 280,000 compounds, 0.036% hits; active means well fitted inhibition curve with a large enough effect in the signal ratio, with a control signal flat, not every such curve was filed as active; inconclusive means small, poorly fitted or top-dose-only effect, or effect the other way, or a change in a side signal; inactive means no such curve, though single readings can be large or run the other way; the % refers to the signal ratio; further: potency means the concentration at half of the fitted maximal effect; on the % scale 0 is the no-effect control and ±100 the full control effect
Target sequence (Q9NR56 whole entry, looked up): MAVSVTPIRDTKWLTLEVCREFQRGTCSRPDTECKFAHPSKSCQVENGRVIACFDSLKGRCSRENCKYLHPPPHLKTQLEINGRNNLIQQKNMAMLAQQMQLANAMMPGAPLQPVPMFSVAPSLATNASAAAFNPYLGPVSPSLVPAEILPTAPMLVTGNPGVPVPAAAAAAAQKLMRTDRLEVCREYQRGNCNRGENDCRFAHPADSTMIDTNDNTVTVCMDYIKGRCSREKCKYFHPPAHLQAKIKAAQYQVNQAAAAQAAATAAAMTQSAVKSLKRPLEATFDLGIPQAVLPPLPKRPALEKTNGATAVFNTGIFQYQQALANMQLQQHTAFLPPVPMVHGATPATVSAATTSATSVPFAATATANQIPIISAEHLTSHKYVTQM
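Compounds (final 92 nM to 58 uM) are added to His-tagged MBNL1 and biotin-(CUG)12, then terbium anti-His antibody and streptavidin-XL665 (5 nM final). After 60 min at room temperature, the 665/545 nm ratio is read.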
* hit, by the source's call; [ ] = remark or other dose. Shown are actives, neighbours in structure and some others; about 5.5% of the full set was active somewhere. Unless noted, the call rests on the fitted dose curve; in most records, active means well fitted curve in the direction sought with a large enough effect; inconclusive means small, poorly fitted or top-dose-only effect, or another doubt; inactive means no such curve, though single readings can be large; an effect the other way counts as inactive or inconclusive.

For Cc1cn(-c2cccnc2)c(C)c1CNC[C@H]1O[C@@H](n2cnc3c(N)ncnc32)[C@H](O)[C@@H]1O the results were Six1-Eya2 blk -1 and CtBP-E1A blk 3.
`CCOC(=O)Cc1cc(=O)n2[nH]c(C)c(-c3ccc(Cl)cc3)c2n1` gave CBFb RUNX1 block -7%, Six1-Eya2 blk 3, CtBP-E1A blk 12, RORg inh 11µM*, Gal4-VP16 FLuc inconclusive and MBNL1 CUG block -2%.
For N#Cc1ccc(OCC(=O)N/N=C2/CC(c3ccccc3)Oc3ccccc32)cc1 (configuration not stated) the results were CBFb RUNX1 block -23%, Six1-Eya2 blk 2, CtBP-E1A blk -1, RORg inh 11µM* and Gal4-VP16 FLuc 11µM*.
Screening CCOc1cc(C(=O)OCC(=O)NC(C)c2ccccc2)ccc1OCC(=O)N1CCOCC1 (configuration not stated) returned CBFb RUNX1 block -10%, Six1-Eya2 blk 1, CtBP-E1A blk -6, RORg inh -7%, Gal4-VP16 FLuc -2% and MBNL1 CUG block -14%.
For COc1cccc2c1C(=O)c1c(O)c3c(c(O)c1C2=O)C[C@@](O)(C(=O)CO)C[C@@H]3O[C@H]1C[C@H](N)[C@H](O)[C@H](C)O1 the results were CBFb RUNX1 block 0%, Six1-Eya2 blk -17, CtBP-E1A blk -22, RORg inh 3.5µM*, Gal4-VP16 FLuc 5.6µM* and MBNL1 CUG block inconclusive.
`CC(C)(C)c1csc(NC(=O)c2ccccc2O)n1` gave Six1-Eya2 blk 0, CtBP-E1A blk -7, RORg inh inconclusive, Gal4-VP16 FLuc 2.5µM* and MBNL1 CUG block 2%.
For Cc1ccc(NC2=C(Cl)C(=O)OC2OC(=O)c2ccco2)cc1 (configuration not stated) the results were CBFb RUNX1 block -3%, Six1-Eya2 blk -1, CtBP-E1A blk 6, RORg inh 11µM*, Gal4-VP16 FLuc -19% and MBNL1 CUG block 9%.
Screening C=CCNC(=S)Nc1nc2c(cc1C(=O)OCC)COC(C)(C)C2 returned CBFb RUNX1 block 9%, Six1-Eya2 blk 0, CtBP-E1A blk 9, RORg inh 10µM*, Gal4-VP16 FLuc -5% and MBNL1 CUG block -4%.
`NC(COCc1ccccc1)c1csc(Nc2ncccn2)n1` (configuration not stated) gave Six1-Eya2 blk -81* and CtBP-E1A blk -85*.
Cc1cccc(NC(=S)N/N=C/c2ccc(Cl)c([N+](=O)[O-])c2)c1 was read as CBFb RUNX1 block 2%, Six1-Eya2 blk 2, CtBP-E1A blk 4, RORg inh 1.6µM*, Gal4-VP16 FLuc 4µM* and MBNL1 CUG block 5%.
For Cc1nn(-c2ccccn2)c2c1C(c1c(F)cccc1Cl)C1=C(N2)c2ccccc2C1=O (configuration not stated) the results were CBFb RUNX1 block -3%, RORg inh 1.6µM*, Gal4-VP16 FLuc 7.9µM* and MBNL1 CUG block -5%.
For COc1ccc(CC(=O)Nc2nc(OCCN3CCCC3=O)cnc2-c2cccc(C(F)(F)F)c2)cc1 the results were Six1-Eya2 blk -1 and CtBP-E1A blk -3.
Screening O=C(Nc1ccccc1)c1ccccc1NS(=O)(=O)c1ccc(Cl)s1 returned CBFb RUNX1 block -5%, Six1-Eya2 blk 3, CtBP-E1A blk 5, RORg inh inconclusive, Gal4-VP16 FLuc inconclusive and MBNL1 CUG block 0%.
`COc1ccc(C(=O)N2CCN(Cc3ccccn3)CC2)cc1` gave Six1-Eya2 blk 7, CtBP-E1A blk 5, RORg inh 16%, Gal4-VP16 FLuc 2% and MBNL1 CUG block -5%.
CC(C)c1ccc(C(CC(=O)O)N2Cc3ccccc3C2=O)cc1 (configuration not stated) was read as Six1-Eya2 blk 3, RORg inh 4%, Gal4-VP16 FLuc -6% and MBNL1 CUG block -1%.
`Cc1cccc(C)c1OCCCCc1c(C)n[nH]c1C` gave CBFb RUNX1 block 4%, Six1-Eya2 blk 3, CtBP-E1A blk 7, RORg inh 18µM*, Gal4-VP16 FLuc inconclusive and MBNL1 CUG block -5%.
For COc1ccc(/C=N/Nc2nc(N3CCCC3)nc(N3CCCC3)n2)cc1 the results were CBFb RUNX1 block 0%, Six1-Eya2 blk -17, CtBP-E1A blk -2, RORg inh 5µM*, Gal4-VP16 FLuc inconclusive and MBNL1 CUG block 0%.
Screening CCn1c(-c2cc(-c3cc(C)ccc3C)nc3ccccc23)n[nH]c1=S returned CBFb RUNX1 block 5%, Six1-Eya2 blk 1, CtBP-E1A blk 1, RORg inh inconclusive, Gal4-VP16 FLuc -1% and MBNL1 CUG block 2%[11.5 µM].
For CCOc1ccc(OCC)c(NC(=O)CSc2nnc(C3CC3)n2CC)c1 the results were Six1-Eya2 blk -10, CtBP-E1A blk 0, RORg inh 1%, Gal4-VP16 FLuc -6% and MBNL1 CUG block 0%.
For CCOc1cccc(/C=C/c2ccc3cccc(O)c3n2)c1OC the results were Six1-Eya2 blk -12, CtBP-E1A blk -1, RORg inh 2.8µM*, Gal4-VP16 FLuc 13µM* and MBNL1 CUG block 25%.
COC(=O)CC1c2ccccc2C=C(C)N1C(=O)OC (configuration not stated) was read as CBFb RUNX1 block 12%, RORg inh -5% and Gal4-VP16 FLuc -6%.
`CCOC(=O)[C@@H]1[C@H]2COc3cc(OC)ccc3[C@@H]2N2C(=O)N(c3ccc(Br)cc3)C(=O)[C@@]12C` gave Six1-Eya2 blk -8, CtBP-E1A blk -4, RORg inh 7.9µM*, Gal4-VP16 FLuc -3% and MBNL1 CUG block 10%.
For CCN(CC)S(=O)(=O)c1ccc(C(=O)Nn2cnnc2)cc1 the results were Six1-Eya2 blk 9, CtBP-E1A blk 11, RORg inh 14%, Gal4-VP16 FLuc 5% and MBNL1 CUG block -8%.
Screening Cc1cc(C)nc(SCC(=O)Nc2ccnc3ccccc23)n1 returned CBFb RUNX1 block 11%, Six1-Eya2 blk -8, CtBP-E1A blk -18, RORg inh 2.2µM*, Gal4-VP16 FLuc 0.89µM* and MBNL1 CUG block -7%.
For COc1cccc(C(=O)NN/C(C)=C/C(=O)C(F)(F)C(F)(F)C(F)(F)F)c1 the results were CBFb RUNX1 block -10%, Six1-Eya2 blk -17, CtBP-E1A blk -5, RORg inh 13µM* and Gal4-VP16 FLuc 13µM*.
COc1cc(/C=N/NC(=O)c2sc3nc(C)cc(C)c3c2N)ccc1O was read as CBFb RUNX1 block 9%, Six1-Eya2 blk inconclusive, CtBP-E1A blk inconclusive, RORg inh 0%, Gal4-VP16 FLuc 2% and MBNL1 CUG block -4%.
